From PubChem BioAssay
Unmarked numbers belong to inactive results. The rule behind the calls is not given here.

molecular target: Pantothenate synthetase (Mycobacterium tuberculosis (strain ATCC 25618 / H37Rv)) (UniProt P9WIL5); assay: Coupled enzyme confirmation of inhibitors against recombinant Mtb PanC (AID 375); conditions: coupled enzyme assay; at 10 µM, active compounds read high;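 note: 0% = full reaction with vehicle and 100% = no enzyme background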
Sequence (P9WIL5 whole entry, looked up): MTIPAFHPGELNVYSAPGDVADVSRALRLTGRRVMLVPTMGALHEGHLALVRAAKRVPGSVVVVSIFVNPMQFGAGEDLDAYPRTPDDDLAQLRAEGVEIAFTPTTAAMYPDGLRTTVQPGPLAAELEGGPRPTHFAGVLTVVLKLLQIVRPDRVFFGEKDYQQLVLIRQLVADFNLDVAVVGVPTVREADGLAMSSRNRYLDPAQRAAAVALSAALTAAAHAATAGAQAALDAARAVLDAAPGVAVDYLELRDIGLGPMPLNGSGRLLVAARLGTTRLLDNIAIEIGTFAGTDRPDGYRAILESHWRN

SMILES | inhibition
COc1ccc(C2CC(c3ccco3)n3ncnc3N2)cc1 (stereo not drawn) | 4%
O=C(Cn1cnc2c(nnn2Cc2ccc(Cl)cc2)c1=O)NCC1CCCO1 (stereo not drawn) | 0%
Cc1ccc(Nc2nnns2)cc1C | 4%
CCOC(=O)C1=C(C)Nc2ncnn2C1c1cc(OC)ccc1OC (stereo not drawn) | 0%
COc1ccc(-c2nnc(SCC(=O)Nc3sc4c(c3C#N)CCC4)n2CC2CCCO2)cc1 (stereo not drawn) | 0%
O=C(Nc1ccc2c(c1)C(=O)N(C1CCCCC1)C2=O)C1CCCO1 (stereo not drawn) | 6%
O=C(NCCN1C(=O)C2C3C=CC(C3)C2C1=O)N1CCOCC1 (stereo not drawn) | 0%
ON=C1/C(=N\O)CC2(C/C1=N/O)OCCO2 | 0%
C=CCNC(=O)c1cccc(Br)c1 | 8%
CN(C(=O)c1c(Cl)nc2sccn12)C1CCCCC1 | 0%
COc1ccc(C(=O)COC(=O)CCn2nnc(-c3cccs3)n2)cc1 | 0%
CCOCCCn1c(=S)[nH]c2cc3c(cc2c1=O)OCO3 | 0%
Oc1ccccc1-c1nnc(COc2ccc(Cl)cc2Cl)o1 | 1%
CCOc1ccccc1N1CCN(C(=O)c2ccncc2)CC1 | 0%
O=C(Cn1c(C(=O)NCC2CCCO2)cc2sccc21)c1ccccc1 (stereo not drawn) | 0%
COCCn1c(-c2ccco2)nc2nc3ccccc3nc21 | 5%
CCCCn1nnnc1NCc1cccs1 | 0%
O=C(COC(=O)c1cc(S(=O)(=O)N2CCOCC2)ccc1O)NCC1CCCO1 (stereo not drawn) | 15%
COc1ccc(CCNC(=O)c2cnn3ccccc23)c(OC)c1OC | 4%
CN(C)CCOc1ccccc1Cc1ccccc1 | 0%
CN(C)CCN1C(=O)C(O)=C(C(=O)c2cc3ccccc3o2)C1c1ccc(N(C)C)cc1 (stereo not drawn) | 0%
Brc1ccccc1-c1nc(-c2ccccc2)no1 | 0%
Cc1cc(-c2nc3ncccc3o2)ccc1N | 0%
